Measurements taken from PubChem BioAssay (Tox21).
Values joined by “and” are separate entries in the source; they are usually repeats but may differ in a detail not shown here. Identical values can stand only once. Records with an inconclusive call do not appear. A structure can be active in one record and inactive in another. Active and inactive are the calls of the source. Unless noted, the call rests on the fitted dose curve; in most records, active means well fitted curve in the direction sought with a large enough effect in the repeat runs; inconclusive means weak or mixed curves; inactive means no such curve, though single readings can be large; an effect the other way counts as inactive or inconclusive.

Legend:
[1] = qHTS assay to identify small molecule agonists of H2AX - cell viability counter screen (AID 1224847; calls by dose curve; further: nearly all actives have a fitted effect of over 30% in size; further: potency means the concentration at half of the fitted maximal effect)
Summary of the method: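 CHO-K1 wt, 1000 cells/well, o/n 37C; cpds 15 conc, 3 h 37C, 0.76% DMSO; CellTiter-Glo, 30 min RT, luminescence.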

[2] = qHTS RealTime-Glo MT Cell Viability Assay in HepG2 cells - 24 hour (AID 1224867); further: nearly all actives have a fitted effect of over 50% in size
Summary of the method: (§1)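 HepG2 cells were seeded at 600 cells/well together with NanoLuc luciferase and a cell-permeant prosubstrate, preincubated 5 h at 37 C/5% CO2, then pin-dosed with compounds in DMSO. Nonlytic luminescence from viable cells was read at each time point.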

[3] = qHTS RealTime-Glo MT Cell Viability Assay in HEK293 cells - 32 hour (AID 1224868); further: nearly all actives have a fitted effect of over 50% in size; further: potency means the concentration at half of the fitted maximal effect
Summary of the method: (§2)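 HEK293 cells were seeded at 600 cells/well together with NanoLuc luciferase and cell-permeant prosubstrate, preincubated 5 h at 37 C/5% CO2, then given compound in DMSO by pintool. Luminescence from viable-cell prosubstrate reduction was read repeatedly over 40 h.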

[4] = A CellTox Green Cytotoxicity Assay to monitor cytotoxicity in HEK293 cells - 0 hour (AID 1224869); further: nearly all actives have a fitted effect of over 50% in size
Summary of the method: (§3)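 Tox21 screen in HEK293: membrane-impermeant cyanine dye fluoresces on binding dead-cell DNA; compound pinned 5 h post-seeding, plates held at 37 C, signal read repeatedly through 40 h.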

[5] = qHTS RealTime-Glo MT Cell Viability Assay in HepG2 cells - 40 hour (AID 1224870); further: nearly all actives have a fitted effect of over 50% in size
Summary of the method: (§4)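 HepG2 cells mixed with RealTime-Glo MT reagents (NanoLuc plus cell-permeant prosubstrate) were seeded at 600 cells/well, incubated 5 h at 37 C/5% CO2, then pinned with compounds in DMSO; nonlytic luminescence tracked viability during 40 h treatment.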

[6] = A CellTox Green Cytotoxicity Assay to monitor cytotoxicity in HEK293 cells - 40 hour (AID 1224871); further: nearly all actives have a fitted effect of over 45% in size
Summary of the method: as §3

[7] = qHTS RealTime-Glo MT Cell Viability Assay in HEK293 cells - 16 hour (AID 1224872)
Summary of the method: as §2

[8] = qHTS RealTime-Glo MT Cell Viability Assay in HepG2 cells - 8 hour (AID 1224873); further: nearly all actives have a fitted effect of over 55% in size
Summary of the method: as §4

[9] = qHTS RealTime-Glo MT Cell Viability Assay in HEK293 cells - 40 hour (AID 1224874); settings: RealTime-Glo luminescence; max response: stronger effect = lower value; further: nearly all actives have a fitted effect of over 50% in size; further: potency means the concentration at half of the fitted maximal effect
Summary of the method: (§5)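 HEK293 + NanoLuc + prosubstrate, 600 cells/well; 5 h, 37 C/5% CO2; compound 23 nL in DMSO by pintool; 37 C; luminescence read at 0, 8, 16, 24, 32 and 40 h time points.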

[10] = A CellTox Green Cytotoxicity Assay to monitor cytotoxicity in HEK293 cells - 24 hour (AID 1224875); further: nearly all actives have a fitted effect of over 45% in size
Summary of the method: as §3

[11] = A CellTox Green Cytotoxicity Assay to monitor cytotoxicity in HepG2 cells - 16 hour (AID 1224876); further: nearly all actives have a fitted effect of over 45% in size
Summary of the method: (§6)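 Measurements at 0, 8, 16, 24, 32 and 40 h of treatment captured CellTox Green fluorescence in HepG2 cells that had been co-plated with reagent and preincubated 5 h at 37 C/5% CO2.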

[12] = qHTS RealTime-Glo MT Cell Viability Assay in HepG2 cells - 32 hour (AID 1224877); further: nearly all actives have a fitted effect of over 55% in size
Summary of the method: as §1

[13] = A CellTox Green Cytotoxicity Assay to monitor cytotoxicity in HepG2 cells - 24 hour (AID 1224878); further: nearly all actives have a fitted effect of over 45% in size
Summary of the method: as §6

[14] = A CellTox Green Cytotoxicity Assay to monitor cytotoxicity in HepG2 cells - 40 hour (AID 1224879); further: nearly all actives have a fitted effect of over 40% in size
Summary of the method: as §6

[15] = qHTS RealTime-Glo MT Cell Viability Assay in HEK293 cells - 0 hour (AID 1224880)
Summary of the method: as §5

[16] = A CellTox Green Cytotoxicity Assay to monitor cytotoxicity in HEK293 cells - 32 hour (AID 1224881); further: nearly all actives have a fitted effect of over 40% in size; further: potency means the concentration at half of the fitted maximal effect
Summary of the method: as §3

[17] = A CellTox Green Cytotoxicity Assay to monitor cytotoxicity in HepG2 cells - 0 hour (AID 1224882); further: nearly all actives have a fitted effect of over 35% in size
Summary of the method: as §6

[18] = A CellTox Green Cytotoxicity Assay to monitor cytotoxicity in HepG2 cells - 32 hour (AID 1224883); further: nearly all actives have a fitted effect of over 50% in size
Summary of the method: as §6

[19] = qHTS assay to identify small molecule antagonists of the estrogen related receptor (ERR) signaling pathway from Tox21 library (AID 1224848); further: nearly all actives have a fitted effect of over 50% in size; further: potency means the concentration at half of the fitted maximal effect
Summary of the method: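 Tox21 10K compounds in DMSO tested for ERR pathway antagonism in NTP's ERR cell line; 18 h, 37 C exposure; ONE-Glo luminescence.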

[20] = qHTS assay to identify small molecule agonists of the estrogen related receptor (ERR) signaling pathway from Tox21 library (AID 1224849; calls by dose curve; further: nearly all actives have a fitted effect of over 15% in size); settings: ERR reporter cell line, ONE-Glo luciferase, 18 h; at 92.4 µM (top of the series)
Summary of the method: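 Tox21 compounds tested for ERR agonism in an NTP reporter cell line: 18 h treatment at 37 C, then ONE-Glo luminescence.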
On the % scale 0 is the no-effect control and ±100 the full control effect.

Nc1ccc(Cc2ccc(N)cc2)cc1
inactive: Potency [1] | outcome [2] | Potency [3] | Potency [4] | outcome [5] | Potency [6] | outcome [7] | outcome [8] | max response [9] -10.2% | Potency [10] | Potency [11] | outcome [12] | Potency [13] | Potency [14] | outcome [15] | Potency [16] | Potency [17] | Potency [18]

CCCCN(CC)C(=O)SCCC
inactive and 19.5 µM (active): Potency [3]
inactive: Potency [1] | outcome [2] | Potency [4] | outcome [5] | Potency [6] | outcome [7] | outcome [8] | max response [9] 0.284% | Potency [10] | Potency [11] | outcome [12] | Potency [13] | Potency [14] | outcome [15] | Potency [16] | Potency [17]

CC(C)N1C(=O)c2ccccc2NS1(=O)=O
inactive: Potency [1] | Potency [19] | activity change, positive = activation [20] -10.6% and -6.56% | outcome [2] | Potency [3] | Potency [4] | outcome [5] | Potency [6] | outcome [7] | outcome [8] | max response [9] -5.03% and 3.56% | Potency [10] | Potency [11] | outcome [12] | Potency [13] | Potency [14] | outcome [15] | Potency [16] | Potency [17]

CC(C#N)CCC#N (stereo not given)
inactive: Potency [1] | Potency [19] | activity change, positive = activation [20] 5.4% and 2.56% | outcome [2] | Potency [3] | Potency [4] | outcome [5] | Potency [6] | outcome [7] | outcome [8] | max response [9] 6.71% and -8.28% | Potency [10] | Potency [11] | outcome [12] | Potency [13] | Potency [14] | outcome [15] | Potency [16] | Potency [17] | Potency [18]

O=[N+]([O-])c1ccccc1
inactive: Potency [1] | Potency [19] | activity change, positive = activation [20] 8.72% and 8.25% | outcome [2] | Potency [3] | Potency [4] | outcome [5] | Potency [6] | outcome [7] | outcome [8] | max response [9] 6.12% and 17.8% | Potency [10] | Potency [11] | outcome [12] | Potency [13] | Potency [14] | outcome [15] | Potency [16] | Potency [17] | Potency [18]

CN=C=S
inactive: Potency [1] | Potency [19] | activity change, positive = activation [20] 0.382% and 8.43% | outcome [2] | Potency [3] | Potency [4] | outcome [5] | Potency [6] | outcome [7] | outcome [8] | max response [9] 6.14% and -4.64% | Potency [10] | Potency [11] | outcome [12] | Potency [13] | Potency [14] | outcome [15] | Potency [16] | Potency [17] | Potency [18]

CCc1cccc(C)c1N(C(=O)CCl)C(C)COC (stereo not given)
inactive: Potency [1] | activity change, positive = activation [20] -45.5% and -42% | outcome [2] | Potency [3] | Potency [4] | outcome [5] | Potency [6] | outcome [7] | outcome [8] | max response [9] -0.256% and -7.36% | Potency [10] | Potency [11] | outcome [12] | Potency [13] | Potency [14] | outcome [15] | Potency [16] | Potency [17]
active: Potency [19] 51.3 µM and 54.5 µM

CC(C)(Cl)Cl
inactive: Potency [1] | outcome [2] | Potency [3] | Potency [4] | outcome [5] | Potency [6] | outcome [7] | outcome [8] | max response [9] 0.337% and 2.87% | Potency [10] | Potency [11] | outcome [12] | Potency [13] | Potency [14] | outcome [15] | Potency [16] | Potency [17]

O=c1n(Cl)c(=O)n(Cl)c(=O)n1Cl
inactive: Potency [1] | outcome [2] | Potency [3] | Potency [4] | outcome [5] | Potency [6] | outcome [7] | outcome [8] | max response [9] 1.37% and 3.54% | Potency [10] | Potency [11] | outcome [12] | Potency [13] | Potency [14] | outcome [15] | Potency [16] | Potency [17]

CCCCOC(=O)c1ccccc1C(=O)OCCCC
inactive: Potency [1] | Potency [19] | activity change, positive = activation [20] -4.86% and -5.73% | outcome [2] | Potency [3] | Potency [4] | outcome [5] | Potency [6] | outcome [7] | outcome [8] | max response [9] -5.69% and -1.79% | Potency [10] | Potency [11] | outcome [12] | Potency [13] | Potency [14] | outcome [15] | Potency [16] | Potency [17]

O=c1[nH]c(=O)[nH]c(=O)[nH]1
inactive: Potency [1] | Potency [19] | activity change, positive = activation [20] 1.86% and -0.392% | outcome [2] | Potency [3] | Potency [4] | outcome [5] | Potency [6] | outcome [7] | outcome [8] | max response [9] 1.39% and 0.958% | Potency [10] | Potency [11] | outcome [12] | Potency [13] | Potency [14] | outcome [15] | Potency [16] | Potency [17]

O=C(O)c1ccccn1
inactive: Potency [1] | outcome [2] | Potency [3] | Potency [4] | outcome [5] | Potency [6] | outcome [7] | outcome [8] | max response [9] -2.82% and 14.7% | Potency [10] | Potency [11] | outcome [12] | Potency [13] | Potency [14] | outcome [15] | Potency [16] | Potency [17]

CCCC1COC(Cn2cncn2)(c2ccc(Cl)cc2Cl)O1 (stereo not given)
49.9 µM (active) and inactive: Potency [16]
active: Potency [1] 115 µM | Potency [3] 22.3 µM and 24.5 µM | Potency [9] 25 µM and 21.9 µM
inactive: outcome [2] | Potency [4] | outcome [5] | outcome [8] | Potency [11] | outcome [12] | Potency [13] | outcome [15] | Potency [17]
